Experimental findings from PubChem BioAssay AID651815 (National Center for Advancing Translational Sciences (NCATS), 2012) are described below.

Out of some 2,100 compounds screened, about 1,100 (52%) were called active. Another 29% or so got no clear call; they are omitted. Calls follow the shape of the dose curve; as a rule, active = well fitted inhibition curve with a large enough effect; inconclusive = small, poorly fitted or top-dose-only effect; inactive = no such curve, though single readings can be large or run the other way. So high a share suggests a set chosen from earlier hits. This is one part of the list.
Potency is read from the fitted curve at half-maximal effect.

In the test the target is DNA dC->dU-editing enzyme APOBEC-3F (Homo sapiens) (UniProt Q8IUX4). Kind of test: qHTS for inhibitors of Vif-A3F interactions: Cherry picks counterscreen. Also: nearly all actives have a fitted effect of over 65% in size. As to conditions: HeLa A3F-eYFP/Vif cells, eYFP fluorescence, 24 h; series mostly up to 46.1 µM. Put shortly: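 HeLa cells stably expressing A3F-eYFP and Vif, cultured overnight, then treated 24 h at 37 degrees C with compounds at several concentrations; yellow fluorescence (488 nm Ex/500-530 nm Em) imaged on Acumen; MG132 positive control.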
DNA dC->dU-editing enzyme APOBEC-3F (Homo sapiens), sequence (Q8IUX4 whole entry, looked up): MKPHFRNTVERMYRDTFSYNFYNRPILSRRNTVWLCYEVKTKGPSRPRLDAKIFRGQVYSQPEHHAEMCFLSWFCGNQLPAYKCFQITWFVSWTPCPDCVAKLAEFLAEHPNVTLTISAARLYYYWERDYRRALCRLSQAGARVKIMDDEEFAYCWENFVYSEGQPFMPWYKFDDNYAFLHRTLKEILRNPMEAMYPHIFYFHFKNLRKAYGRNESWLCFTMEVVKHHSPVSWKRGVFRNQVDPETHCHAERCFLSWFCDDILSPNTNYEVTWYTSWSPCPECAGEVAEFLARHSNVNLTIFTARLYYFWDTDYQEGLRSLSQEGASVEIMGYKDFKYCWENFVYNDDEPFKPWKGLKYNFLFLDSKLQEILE
Background: Quantitative high-throughput screening tests each substance at several concentrations.
With `CC(C)c1ccc(C(=O)NCCCNC(=O)c2cnccn2)cc1`, the Potency result is “inactive”. Next, `C[n+]1cc(C(=O)N2CCCCC2)ccc1/C=C/c1c[nH]c2ccccc12`: 11.2 µM (active). Regarding `COc1ccc2oc(=Nc3ccccc3)c(-c3nc4ccccc4[nH]3)cc2c1`, the Potency is 20.6 µM (active). Turning to `O=C(O)c1cc(-c2ccc(/C=C3/SC(=S)N(Cc4ccccc4)C3=O)o2)ccc1Cl`, the Potency was 14.6 µM (active). To `CCN(CC)c1ccc2cc(-c3nc(-c4ccc(Cl)cc4Cl)cs3)c(=O)oc2c1` belongs “inactive”; to `Cc1ccc(C(=O)c2cc([N+](=O)[O-])ccc2N2CCN(C)CC2)cc1`, 4.98 µM (active); to `Fc1ccc2nc3[nH]c4ccccc4c3nc2c1`, 0.886 µM (active). On to `O=C(Cn1ncc(Cl)c(Cl)c1=O)Nc1ccc2c(c1)OCO2`, for which the Potency is 15.8 µM (active). To `COC(=O)c1cc(Nc2nc3ccccc3nc2NS(=O)(=O)c2ccc(C)cc2)ccc1Cl` belongs 18.4 µM (active); to `N#Cc1c(Nc2ccccc2)[n+]([O-])c2ccc(Cl)cc2[n+]1[O-]`, “inactive”; to `CC(=O)c1cc(NC(=O)c2ccc(Cl)cc2)c(=O)oc1/C=C/N(C)C`, 6.27 µM (active). To `N#Cc1c(C(F)(F)F)cc(-c2cccs2)nc1SCC(=O)Nc1ccc(Cl)cc1` belongs 7.31 µM (active).

Turning to `CN(C)c1ccc(/C=C/c2cc(/C=C/c3ccc(N(C)C)cc3)c3ccccc3n2)cc1`, the Potency was 5.17 µM (active). To `CN(C)S(=O)(=O)c1ccc(N2CCCC2)c(C(=O)N2CCN(S(=O)(=O)c3ccc(F)c(F)c3)CC2)c1` belongs “inactive”. Next, `COc1ccc(C(=O)c2ccc(OC)c(OC)c2OC)cc1`: 6.27 µM (active). Next, `N#CCSc1ccccc1NC(=O)CN1C(=O)C2CC=CCC2C1=O` (stereo not drawn): 14 µM (active); `COC(=O)c1sccc1S(=O)(=O)N(CC(=O)Nc1cc(F)ccc1F)c1ccc(C)c(C)c1`: “inactive”; `CC(=O)Nc1ccc(S(=O)(=O)N2c3ccccc3C(C)=CC2(C)C)cc1`: 2.23 µM (active).

For `CC(=O)Nc1ccc(S(=O)(=O)Nc2nc3ccccc3nc2Sc2nncn2C)cc1`, the Potency was 16.4 µM (active). For the molecule `Cc1cccc2cc3c(N)c(C(=O)Nc4ccc(N5CCOCC5)cc4)sc3nc12`, the Potency is 12.5 µM (active). On to `CN(C)c1ccc(/C=C/c2ccnc3cc(Cl)ccc23)cc1`, for which the Potency was 2.91 µM (active). Next, `NC(=O)c1ccccc1NC(=S)NC(=O)CCc1ccccc1`: 9.94 µM (active); `Cc1cc(N)cc(C)c1-c1c(Br)cc(N)cc1Br`: 12.5 µM (active). As for `COc1cc2c(cc1OC)C(C)N(C(=O)c1cc(Cl)nc(Cl)c1)CC2` (stereo not drawn), the Potency entry is “inactive”.

Turning to `CCOc1cc(/C=C2/SC(=S)N(CC3CCCO3)C2=O)ccc1O` (stereo not drawn), the Potency was 14.6 µM (active). To `O=c1oc2cc(O)ccc2cc1-c1nc(-c2ccc(Cl)c(Cl)c2)cs1` belongs 2.06 µM (active); to `Cc1cccc(/C=C/C(=O)c2ccc([N+](=O)[O-])o2)c1`, 4.98 µM (active); to `COc1ccccc1CCC(=O)Nc1ccc2c(c1)c(=O)n(C)n2-c1cccs1`, 3.14 µM (active). Next, `COC(=O)c1cnc(Nc2cc(C)ccc2OC)c2ccccc12`: “inactive”. As for `CN1/C(=C\C=C(/C#N)C(=O)Nc2ccccc2F)C(C)(C)c2ccccc21`, the Potency was 16.4 µM (active). As for `CC(=Nc1ccccc1)C1=C(O)C(Cc2ccccc2)NC1=O` (stereo not drawn), the Potency was 0.314 µM (active). To `Cc1ccc2nc(/C(C#N)=C/c3ccc(-c4ccc(F)cc4F)o3)[nH]c2c1` belongs 4.61 µM (active). To `N#C/C=C/N1CCN(C(=O)c2ccco2)CC1` belongs “inactive”; to `CC[n+]1ccc(/C=C/c2c[nH]c3ccccc23)cc1`, 1.84 µM (active); to `COc1ccccc1C1=NOC(COc2ccc3c(C)cc(=O)oc3c2)C1` (stereo not drawn), 1.12 µM (active). To `COc1cc(-c2noc(C)c2/C=C/c2ccc(OC(C)=O)cc2)cc(OC)c1OC` belongs 0.627 µM (active); to `CC(=O)Nc1cccc(-c2ccnc3c2CC(C)(C(=O)NCc2ccccc2)O3)c1` (stereo not drawn), 2.8 µM (active); to `CC(CC(=O)Nc1ccc2c(c1)c(=O)n(C)n2-c1ccccc1F)c1ccccc1` (stereo not drawn), 12.5 µM (active).

In the case of `COc1ccc(C(=O)NC(=S)NCc2cccnc2)cc1Cl`, the Potency result was “inactive”. To `Cc1cc2nc3c(=O)n(Cc4ccccc4)c(=O)[nH]c3nc2cc1N` belongs 0.125 µM (active); to `COc1ccc2o/c(=N/NC(=O)c3cccs3)c(C(N)=O)cc2c1`, 7.04 µM (active).

For `CCS(=O)(=O)c1nn2c(N)c(/C=C3/C=CC(=O)C(OC)=C3)c(=O)nc2s1`, the Potency entry is “inactive”.

With `COc1cc(N2CCCC2)c(OC)cc1/C=C(/C#N)c1ccc(F)cc1`, the Potency was 9.2 µM (active). Next, `CCCOc1ccc(N)cc1N`: “inactive”; `CCOC(=S)SCC(=O)N1CCc2cc(OC)ccc2C1C1C(=O)CCCC1=O` (stereo not drawn): 15.8 µM (active); `Cc1ccccc1OCC(=O)NNC(=O)Nc1ccc(Cl)cc1`: 4.98 µM (active). `C/C(=N\NC(=S)NCc1ccccc1)c1cccs1`: the Potency result is “inactive”. Next, `COc1cc(/C=C2/SC(=S)N(CCC(=O)Nc3ccccc3)C2=O)cc(OC)c1OC`: 23.1 µM (active). On to `O=C(O)CCCN1C(=O)/C(=C\C(Cl)=C\c2ccccc2)SC1=S`, for which the Potency was 7.04 µM (active). Regarding `O=C(NC(=S)N1CCN(c2ccccn2)CC1)c1ccccc1`, the Potency entry is “inactive”. Regarding `COCc1ccc(O)c2ncccc12`, the Potency result is “inactive”.

Regarding `CCN(CC)c1ccc2c(c1)OC(N)=C(C#N)C2c1cccnc1` (stereo not drawn), the Potency was 14 µM (active). Next, `Cc1ccc2nc(/C(C#N)=C/c3ccc(-c4cccc(Cl)c4)o3)[nH]c2c1`: 8.2 µM (active); `COc1ccc(N=Cc2oc3ccc4ccccc4c3c2O)cc1`: 9.2 µM (active).

Take `Cc1ccc(Cc2c(C3CCCCC3)nc3ccc(C)cn23)cc1`: the Potency entry was “inactive”.

Regarding `O=[N+]([O-])c1cc(Cl)c2cccnc2c1O`, the Potency result was “inactive”.

`CCOC(=O)c1sc(NC(=S)NC(=O)c2ccco2)nc1C`: the Potency result is “inactive”. To `C=CCn1c(SCc2c(C)noc2C)nc2cc(C(=O)O)ccc2c1=O` belongs 17.7 µM (active). To `CCOC(=O)/C(=C/C1=CC(=C/N(C)C)/C(=O)O1)C(C)=O` belongs “inactive”; to `CC(C)(C)c1ccc(C(=O)C[n+]2cccc3cc(Cl)ccc32)cc1`, 18.4 µM (active); to `O=C(N/N=C/c1c(O)n(-c2ccc(Cl)cn2)c(=O)c2ccccc12)c1ccncc1`, “inactive”. Next, `COC(=O)C1CCC(=O)N1C(c1ccc(OC)cc1)c1cc(OC)c(OC)c(OC)c1` (stereo not drawn): 0.79 µM (active); `Cc1cc(N2CCCC2)ccc1/C=C1\NC(=S)N(C)C1=O`: 2.91 µM (active).
